Hit rate of the full screen: of about 200,000 compounds, about 18,000 (9%) were called active. The full list was thinned out, with actives kept by preference. A number with no mark means an inactive call. Rule as the data show it: active = inhibition above about 50%; inactive = the rest.

In PubChem BioAssay AID1063 (University of Pittsburgh Molecular Library Screening Center, 2008) one finds inhibition data, which are given here for 26 compounds.

This test is described as follows: antileishmanial activity against promastigotes – primary screen (AID 1063).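 Also: promastigotes grown with compound for 44 hours at 28 °C.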 The following applies: Leishmania major promastigotes, resazurin fluorescence viability; at 10 µM; stronger effect = higher value.
A word on the inhibition: it is the change of the read-out against control, counted positive when it falls. Take `O=C(COC(=O)c1ccc(F)cc1)Nc1nc2ccc([N+](=O)[O-])cc2s1`: the inhibition is -3.1%.
Consider `O=C(CCC(=O)N1CCN(S(=O)(=O)c2ccccc2)CC1)NC1CCCc2ccccc21` (stereo unspecified), for which the inhibition was 1.14%.
For `COc1ccccc1/C=N\Nc1cc(C)nc(-n2nc(C)cc2C)n1`, the inhibition was 98.9% (active).
The figure for `CC(=O)Nc1cc(C(=O)O)ccc1S(=O)(=O)c1ccc(Cl)cc1` is -5.9%; for `COc1ccc(CC(=O)Nc2ccc(C(=O)NC(C)(C)C)cc2)cc1` it is -5.15%.
Then `Cn1ncc(N2CCN(S(=O)(=O)c3ccc(Br)cc3)CC2)c(Cl)c1=O`, with 39.2%.
The figure for `CCSc1nc(C)c(CCOc2cccc(C)c2)c(=O)[nH]1` is -3.36%.
Consider `S=C(NCc1ccc(Cl)cc1)NC12CC3CC(CC(C3)C1)C2`, for which the inhibition was 36.3%.
Turning to `O=C(/C=C/c1ccc(F)cc1)NC(=S)NNC(=O)c1cccnc1`, the inhibition is 53.4% (active).
The figure for `O=C1C2C3C=CC(C3)C2C(=O)N1c1ccc(-c2nc3ccccc3c(=O)o2)cc1` (stereo unspecified) is -7%; for `C=C1c2cc(CC)ccc2NC(=O)N1c1ccc(C)cc1` it is 12.2%.
Take `N/C(=N\OC(=O)c1ccc2c(c1)OCO2)c1ccc(Br)cc1`: the inhibition was 1.57%.
Then `O=C(/C=C/c1ccc(Cl)cc1)Nc1ccc(S(=O)(=O)Nc2ncccn2)cc1`, with 63.3% (active).
The figure for `COc1cccc(NC(=O)c2nn(-c3ccc(OC)cc3OC)c(=O)c3ccccc23)c1` is -3.79%; for `CCOC(=O)C1(CCOc2ccccc2)CCN(C(=O)c2cncs2)CC1` it is 6.07%.
Then `Cc1nn2cc(-c3ccc(Cl)cc3)cnc2c1Br`, with -2.01%; and `CCN(CCn1cccn1)C(=O)CC1C(=O)NCCN1Cc1cccc(OC)c1OC` (stereo unspecified), with 5.31%.
Turning to `Cc1nc(N2CCOCC2)c2c(C)c(C(=O)Nc3ccc(C(F)(F)F)cc3)sc2n1`, the inhibition is 58.7% (active).
The figure for `CC(C)C(=O)NC(NC(=S)NC1CCS(=O)(=O)C1)C(Cl)(Cl)Cl` (stereo unspecified) is -3.47%; for `COc1ccc(S(=O)(=O)N2CCC(C(=O)N3CCOCC3)CC2)cc1OC` it is -6.25%; for `Cc1ccc(N(CC(O)CN2CCCC2)S(=O)(=O)c2ccccc2)cc1` (stereo unspecified) it is 60.2% (active).
The figure for `CCC(C)(C)NC(=O)C(c1ccccn1)N(C(=O)c1csnn1)c1ccccc1` (stereo unspecified) is -5.39%.
Take `Cc1cccc(NC(=S)NCc2ccc3[nH]c4c(c3c2)CCCC4)c1`: the inhibition is 11.1%.
Take `COc1ccc(C(=O)COC(=O)c2nn(C)c(=O)c3ccccc23)c(OC)c1`: the inhibition is -4.39%.
The figure for `CC(C)N1CCC(=NNc2ccc([N+](=O)[O-])cc2S(=O)(=O)N2CCOCC2)CC1` is 100% (active); for `COc1cccc(C(=O)Nc2ccc(NC(=O)c3ccco3)cn2)c1` it is 4.41%.
